About 14,000 (4.5%) of roughly 310,000 compounds showed an effect of 50% or more. The effect is printed as a negative number. Shown is part of a subset that was picked to be rich in strong results.
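Also: peak tail current of the secondary pulse compared with the same well before compound.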

For the assay, the target named is human ether-à-go-go-related gene (hERG) potassium channel (human, UniProt Q12809). Briefly: primary screen, population patch clamp on CHO cells stably expressing hERG; higher = less effect of the substance.
Chain of human ether-à-go-go-related gene (hERG) potassium channel (Q12809 whole entry, looked up): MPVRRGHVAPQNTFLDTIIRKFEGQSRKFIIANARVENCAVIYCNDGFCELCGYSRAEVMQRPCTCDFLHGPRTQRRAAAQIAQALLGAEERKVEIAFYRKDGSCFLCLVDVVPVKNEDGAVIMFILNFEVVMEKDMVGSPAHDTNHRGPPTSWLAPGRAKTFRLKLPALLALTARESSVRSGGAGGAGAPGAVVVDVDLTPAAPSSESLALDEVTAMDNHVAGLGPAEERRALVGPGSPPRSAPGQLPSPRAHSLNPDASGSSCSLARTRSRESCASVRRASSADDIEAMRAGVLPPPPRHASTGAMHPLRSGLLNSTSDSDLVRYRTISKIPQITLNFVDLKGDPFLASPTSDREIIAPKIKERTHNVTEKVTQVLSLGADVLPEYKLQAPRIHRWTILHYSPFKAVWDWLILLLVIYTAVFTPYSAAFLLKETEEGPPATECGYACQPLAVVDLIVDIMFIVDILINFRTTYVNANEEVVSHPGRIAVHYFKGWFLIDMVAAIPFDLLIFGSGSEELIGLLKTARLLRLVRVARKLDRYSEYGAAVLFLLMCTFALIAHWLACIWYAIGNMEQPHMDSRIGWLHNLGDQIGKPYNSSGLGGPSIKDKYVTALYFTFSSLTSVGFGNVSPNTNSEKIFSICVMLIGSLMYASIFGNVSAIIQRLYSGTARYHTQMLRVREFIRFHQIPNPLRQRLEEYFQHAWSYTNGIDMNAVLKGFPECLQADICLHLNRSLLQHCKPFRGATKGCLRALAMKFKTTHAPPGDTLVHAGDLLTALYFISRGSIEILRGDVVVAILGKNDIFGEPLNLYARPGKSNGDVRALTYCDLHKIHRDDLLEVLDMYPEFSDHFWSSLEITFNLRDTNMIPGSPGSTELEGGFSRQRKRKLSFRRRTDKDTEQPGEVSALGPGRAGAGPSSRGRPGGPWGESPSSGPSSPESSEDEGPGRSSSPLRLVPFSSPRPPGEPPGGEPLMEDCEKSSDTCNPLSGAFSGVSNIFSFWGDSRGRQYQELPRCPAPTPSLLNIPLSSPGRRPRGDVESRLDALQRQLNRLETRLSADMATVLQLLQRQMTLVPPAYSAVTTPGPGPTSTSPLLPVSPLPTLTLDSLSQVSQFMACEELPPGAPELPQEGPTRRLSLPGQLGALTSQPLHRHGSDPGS
As to `O=C(Nc1ccc([N+](=O)[O-])cc1)c1nc[nH]c1C(=O)NC1CCCCC1`, the “hERG current change (%, negative = inhibition) at 10uM” value is recorded as 16.2%.
Turning to `COCCNC(=O)c1cc(-c2ccccc2)n(CC2CC(c3ccc(OC)cc3)=NO2)n1` (stereo not drawn), the “hERG current change (%, negative = inhibition) at 10uM” value is recorded as -10.7%.
Turning to `O=C(OCCN1C(=O)c2ccccc2C1=O)c1cc2ccccc2o1`, the “hERG current change (%, negative = inhibition) at 10uM” value is recorded as 1.62%.
For the molecule `Cc1ccc(OCC(O)CN2CCN(c3ccc(C)cc3)CC2)cc1` (stereo not drawn), the “hERG current change (%, negative = inhibition) at 10uM” value was -28%.
Take `COc1ccc2c(c1)c(=O)c(C(=O)c1ccccc1)cn2Cc1ccc(C)cc1`: the “hERG current change (%, negative = inhibition) at 10uM” value is -75%.
In the case of `Cc1cc(C)n2cc(CSc3nnc(-c4ccccc4)o3)nc2n1` it was -38.3%.
On to `COC(=O)C1C2c3ccccc3OC1(C)N=c1s/c(=C/c3cn(C)nc3C)c(=O)n12` (stereo not drawn), for which the “hERG current change (%, negative = inhibition) at 10uM” value was 11.2%.
The figure for `COC(=O)c1c(C(=O)OC)n(CCCN)c2ccc(C)cc12.Cl` is -77%; for `CCCCCCCCn1c(=O)c(C(=O)OCC)c(O)c2ccccc21` it is 14.5%; for `Cn1c(Nc2ccc(F)cc2)nc2ccccc21` it is -51.7%.
On to `COc1ccc(Cn2nnnc2C(c2ccc(F)cc2)N2CCN(C3CCCC3)CC2)cc1` (stereo not drawn), for which the “hERG current change (%, negative = inhibition) at 10uM” value is -52.6%.
Regarding `Cc1ccc(OCC(=O)OC(C)CN2CCCCC2)cc1.Cl` (stereo not drawn), the “hERG current change (%, negative = inhibition) at 10uM” value was determined as 12.2%.
Regarding `O=S(=O)(c1ccc(N2CCOCC2)cc1)N1CCOCC1`, the “hERG current change (%, negative = inhibition) at 10uM” value is listed as -5.96%.
Take `CCOc1ccccc1N1CC(C(=O)N2CCOCC2)CC1=O` (stereo not drawn): the “hERG current change (%, negative = inhibition) at 10uM” value is 13.9%.
In the case of `CCCC(=O)Nc1cc(Cl)ccc1N1CCN(C(=O)CC)CC1`, the “hERG current change (%, negative = inhibition) at 10uM” value came out at -33.1%.
Regarding `CCOc1ccc(C(=O)COC(=O)Cn2cnc3c2c(=O)n(C)c(=O)n3C)cc1`, the “hERG current change (%, negative = inhibition) at 10uM” value was found to be -13.5%.
Consider `Cc1ccc2nc(COc3ccc(N(C)S(=O)(=O)c4ccccc4)cc3)cc(=O)n2c1`, for which the “hERG current change (%, negative = inhibition) at 10uM” value was -56%.
For the molecule `COc1ccc(COC(=O)C2=C(C)NC(=O)NC2c2ccc(O)c(OC)c2)cc1` (stereo not drawn), the “hERG current change (%, negative = inhibition) at 10uM” value is reported as -3.97%.
Take `COc1ccc(S(=O)(=O)N2CCOCC2)cc1C(=O)NCc1ccccc1CN1CCCC1`: the “hERG current change (%, negative = inhibition) at 10uM” value is -20.6%.
In the case of `COCCN(C(=O)COC(=O)c1nc(Cl)ccc1Cl)c1c(N)n(Cc2ccccc2)c(=O)[nH]c1=O` it was 20.3%.
For the molecule `Cn1cc(CN2CCC(CO)(CCCc3ccccc3)CC2)c(-c2ccccc2)n1`, the “hERG current change (%, negative = inhibition) at 10uM” value is reported as -66.3%.
In the case of `CC(C)Cn1c(N)c(C(=O)CSc2ncccn2)c(=O)n(C)c1=O` it was 6.81%.
Consider `Cc1ccn2c(CNCC3OCCc4ccccc43)c(C(=O)N3CCCCCC3)nc2c1` (stereo not drawn), for which the “hERG current change (%, negative = inhibition) at 10uM” value is on record as -62.9%.
Consider `O=C(Nc1ccc(NC(=O)c2ccc([N+](=O)[O-])o2)cc1Cl)c1ccco1`, for which the “hERG current change (%, negative = inhibition) at 10uM” value was determined as 9.42%.
For `COc1ccc(S(=O)(=O)Cc2ccc(C(=O)N3CCCC3)o2)cc1`, the “hERG current change (%, negative = inhibition) at 10uM” value is given as 1.74%.
Take `CCOc1ccc(S(=O)(=O)N2CCC(C(=O)NCc3cccnc3)CC2)cc1`: the “hERG current change (%, negative = inhibition) at 10uM” value is -27.1%.
In the case of `O=C(NC(=S)Nc1ccccc1F)c1ccc(Br)o1`, the “hERG current change (%, negative = inhibition) at 10uM” value is on record as 8.98%.
For `CC(C)(C)c1ccc(S(=O)(=O)/N=C2\C=C(NS(=O)(=O)c3ccccc3)C(=O)c3ccccc32)cc1`, the “hERG current change (%, negative = inhibition) at 10uM” value was determined as -2.61%.
In the case of `O=C(CCS(=O)(=O)c1ccc(Br)s1)NC1CCCC1` it was 6.05%.
Take `CCc1ccc(C(=O)COC(=O)CNC(=O)c2ccco2)cc1`: the “hERG current change (%, negative = inhibition) at 10uM” value came to -18.2%.
Turning to `CCc1noc(C)c1C(=O)N1CCCSC1=Nc1ccccc1OC`, the “hERG current change (%, negative = inhibition) at 10uM” value was -8.77%.
For the molecule `Br.COc1ccccc1N1Cc2ccccc2C1`, the “hERG current change (%, negative = inhibition) at 10uM” value was -13.2%.
On to `Cc1cc(C)c(C#N)c(SCc2ccc([N+](=O)[O-])cc2)n1`, for which the “hERG current change (%, negative = inhibition) at 10uM” value was 15.9%.
Take `Cc1ccc(N2CC(C(=O)OCC(=O)c3ccc([N+](=O)[O-])cc3)CC2=O)cc1` (stereo not drawn): the “hERG current change (%, negative = inhibition) at 10uM” value was -26.8%.
As for `Cc1ccc(-c2nnc(SCC(=O)Nc3sc(C)c(C)c3C#N)n2C)cc1`, the “hERG current change (%, negative = inhibition) at 10uM” value is -54.1%.
The figure for `O=C(O)C1CC(=O)N(c2ccc(OCc3ccc(Br)cc3)cc2)C1` (stereo not drawn) is 6.71%; for `Cl.NCCOc1ccccc1-c1ccccc1` it is -11.1%.
On to `O=C(NCc1ccco1)C1CC(=O)N(c2ccc(O)cc2)C1` (stereo not drawn), for which the “hERG current change (%, negative = inhibition) at 10uM” value is -10.2%.
`Cc1ccc(NCc2nnc(SCc3ccc(C#N)cc3)n2Cc2ccco2)c(C)c1`: the “hERG current change (%, negative = inhibition) at 10uM” value is recorded as -70.8%.
In the case of `Cc1ccc(S(=O)(=O)NCCC(=O)NC2CCCCC2C)cc1` (stereo not drawn), the “hERG current change (%, negative = inhibition) at 10uM” value amounted to 3.4%.
With `CC(C)CNC(=S)NC(=O)c1ccc(Cl)cc1Cl`, the “hERG current change (%, negative = inhibition) at 10uM” value is on record as 3.88%.
`COC(=O)c1c(NC(=O)c2cccnc2Cl)sc(C(=O)N(C)C)c1C`: the “hERG current change (%, negative = inhibition) at 10uM” value turned out to be -6.44%.
`Clc1cccc(-c2cc3nc4c(c(N5CCOCC5)n3n2)CCCC4)c1`: the “hERG current change (%, negative = inhibition) at 10uM” value is listed as -6.06%.
For the molecule `O=C(c1ccco1)N1CCN(C(=O)c2cc(-c3ccc(F)cc3)no2)CC1`, the “hERG current change (%, negative = inhibition) at 10uM” value is -65.1%.
In the case of `O=C(c1ccccc1)N1CCN(C(=O)c2ccccc2)CC1` it was 1.49%.
For the molecule `COc1ccccc1NC(=O)CN1CCC(n2c(C)nc3cc(F)ccc32)CC1`, the “hERG current change (%, negative = inhibition) at 10uM” value was -72.2%.
In the case of `CCOC(=O)Cn1nc(C)cc1NC(=O)c1cccnc1` it was 10%; in that of `CCOc1ccccc1N(CC(=O)NC1CCCC1)C(=O)CNC(=O)c1cccs1`, -3.75%; in that of `O=C(C1CCCCC1)N1CCc2[nH]c3ccc(F)cc3c2C1`, -3.94%.
Consider `O=C(c1ccc(OC2CCN(CCc3ccccc3)CC2)cc1)N1CCCC1`, for which the “hERG current change (%, negative = inhibition) at 10uM” value was -30%.
Regarding `O=C(CSc1nc2ccccc2c(=O)n1CCCN1CCOCC1)c1c[nH]c2ccccc12`, the “hERG current change (%, negative = inhibition) at 10uM” value is listed as -54%.
Turning to `N#C/C(=C\c1c(N2CCCCC2)nc2ccccn2c1=O)S(=O)(=O)c1ccccc1`, the “hERG current change (%, negative = inhibition) at 10uM” value was -40.7%.
Turning to `CN(Cc1nc(-c2cnccn2)no1)Cc1n[nH]c2c1CCCCC2`, the “hERG current change (%, negative = inhibition) at 10uM” value is on record as -0.424%.
In the case of `O=C1CN(C(=O)CSc2nnc(Nc3ccccc3)s2)c2ccccc2N1`, the “hERG current change (%, negative = inhibition) at 10uM” value is 0.255%.

(Values after article PMC4336329 (PLoS ONE, 2015).)
